According to PubChem BioAssay (EPA / NIEHS):
Results filed as inconclusive are left out. Active and inactive are the calls of the source. Rule for the calls, unless noted: active = hit-call score of the fitted dose curve at least 0.9, where 1 is the maximum; inactive = score below 0.9.

How the values were obtained:
[1] = target: human Retinoid X Receptor beta (RXRb), RXRB (gene 6257) (UniProt P28702); experiment: ATG_RXRb_TRANS: Attagene TRANS-FACTORIAL HepG2 Assay for human Retinoid X Receptor beta (RXRb) (AID 2283013; active = hit-call score of the fitted dose curve at least 0.9, where 1 is the maximum)
human Retinoid X Receptor beta (RXRb), RXRB (gene 6257), sequence (P28702 whole entry, looked up, the tested form may be a part): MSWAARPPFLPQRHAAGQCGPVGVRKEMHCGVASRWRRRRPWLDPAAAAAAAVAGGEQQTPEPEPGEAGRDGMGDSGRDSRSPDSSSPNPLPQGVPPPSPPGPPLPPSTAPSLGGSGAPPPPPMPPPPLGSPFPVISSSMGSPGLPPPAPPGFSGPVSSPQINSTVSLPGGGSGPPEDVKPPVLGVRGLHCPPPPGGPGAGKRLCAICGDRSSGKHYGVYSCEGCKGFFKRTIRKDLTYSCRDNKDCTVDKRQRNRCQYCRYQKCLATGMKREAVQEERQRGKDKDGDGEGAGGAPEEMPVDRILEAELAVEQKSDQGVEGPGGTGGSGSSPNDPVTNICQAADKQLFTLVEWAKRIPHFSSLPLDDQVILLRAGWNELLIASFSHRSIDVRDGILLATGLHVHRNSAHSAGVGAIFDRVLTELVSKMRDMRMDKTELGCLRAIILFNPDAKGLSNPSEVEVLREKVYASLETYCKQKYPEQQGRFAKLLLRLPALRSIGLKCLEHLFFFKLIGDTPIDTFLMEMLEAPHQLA
How it was run: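 Chimeric receptor-Gal4 activity was assessed in transiently transfected human HepG2 cells after 24 h exposure. Transcripts from GAL4-UAS reporters were quantified by fluorescent RT-PCR and capillary electrophoresis, with DMSO as negative control and baseline.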

[2] = read-out: E-selectin (Homo sapiens) (UniProt P16581); experiment: BSK_3C_Eselectin: BioMAP Diversity Plus: 3C Assay for Eselectin Biomarker Activity (AID 2283015); details: primary human endothelial cells (HUVEC); actives raise or lower the signal;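 for outcome: cell surface E-selectin protein quantified by ELISA 24 h after dosing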
How it was run: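 E-selectin ELISA readout, fitted bidirectionally relative to DMSO, taken 24 h post-dosing in HUVEC cultures of the 3C system. Overt cytotoxicity tracked with sulforhodamine B staining of parallel wells.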

[3] = read-out: Interleukin-1 alpha (IL1a), IL1A (gene 3552); experiment: BSK_BE3C_IL1a: BioMAP Diversity Plus: BE3C Assay for Interleukin-1 alpha (IL1a) Biomarker Activity (AID 2283016); details: primary human bronchial epithelial cells; actives raise or lower the signal
How it was run: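 Signal from IL-1a ELISA, taken 24 h after chemical dosing of human bronchial epithelial cells, is compared with DMSO as baseline using bidirectional curve fitting.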

[4] = read-out: Monocyte Chemoattractant Protein-1 (MCP1), CCL2 (gene 6347); experiment: BSK_3C_MCP1: BioMAP Diversity Plus: 3C Assay for Monocyte Chemoattractant Protein-1 (MCP1) Biomarker Activity (AID 2283017); details: primary human endothelial cells (HUVEC); actives raise or lower the signal
How it was run: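 MCP-1 was measured by ELISA 24 h after dosing in primary HUVEC 3C cultures and fitted in both directions relative to DMSO; cytotoxicity was checked by SRB total-protein staining in parallel wells.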

[5] = read-out: Monocyte Chemoattractant Protein-1 (MCP1), CCL2 (gene 6347); experiment: BSK_4H_MCP1: BioMAP Diversity Plus: 4H Assay for Monocyte Chemoattractant Protein-1 (MCP1) Biomarker Activity (AID 2283018); details: primary human endothelial cells (HUVEC); actives raise or lower the signal
How it was run: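 Endothelial cells from umbilical vein were treated with test chemical, then after 24 h MCP-1 levels were quantified by ELISA; endpoint values came from bidirectional fitting with DMSO as baseline of activity.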

[6] = read-out: Human Leukocyte Antigen - DR isotype (HLADR), HLA-DRA (gene 3122); experiment: BSK_3C_HLADR: BioMAP Diversity Plus: 3C Assay for Human Leukocyte Antigen - DR isotype (HLADR) Biomarker Activity (AID 2283019); details: primary human endothelial cells (HUVEC); actives raise or lower the signal;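 for outcome: ELISA of cell-surface HLA-DR on HUVEC 24 h after dosing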
How it was run: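 Bidirectional fitting against DMSO was applied to the HLA-DR ELISA signal from human umbilical vein endothelial cells, 24 h post-dose. Cytotoxicity came from parallel SRB total-protein staining; 3C proliferation was counted by SRB at 48 h.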

[7] = read-out: Interleukin-8 (IL8), CXCL8 (gene 3576); experiment: BSK_3C_IL8: BioMAP Diversity Plus: 3C Assay for Interleukin-8 (IL8) Biomarker Activity (AID 2283020); details: primary human endothelial cells (HUVEC); actives raise or lower the signal
How it was run: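 Endothelial primary cells of human umbilical vein origin are dosed with chemical; after 24 h the IL-8 biomarker is measured by ELISA, and concentration–response is fitted in both directions versus DMSO.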

[8] = target: human Thyroid Receptor alpha (THRa1), THRA (gene 7067) (UniProt P10827); experiment: ATG_THRa1_TRANS: Attagene TRANS-FACTORIAL HepG2 Assay for human Thyroid Receptor alpha (THRa1) (AID 2283014; active = hit-call score of the fitted dose curve at least 0.9, where 1 is the maximum)
human Thyroid Receptor alpha (THRa1), THRA (gene 7067), sequence (P10827 whole entry, looked up, the tested form may be a part): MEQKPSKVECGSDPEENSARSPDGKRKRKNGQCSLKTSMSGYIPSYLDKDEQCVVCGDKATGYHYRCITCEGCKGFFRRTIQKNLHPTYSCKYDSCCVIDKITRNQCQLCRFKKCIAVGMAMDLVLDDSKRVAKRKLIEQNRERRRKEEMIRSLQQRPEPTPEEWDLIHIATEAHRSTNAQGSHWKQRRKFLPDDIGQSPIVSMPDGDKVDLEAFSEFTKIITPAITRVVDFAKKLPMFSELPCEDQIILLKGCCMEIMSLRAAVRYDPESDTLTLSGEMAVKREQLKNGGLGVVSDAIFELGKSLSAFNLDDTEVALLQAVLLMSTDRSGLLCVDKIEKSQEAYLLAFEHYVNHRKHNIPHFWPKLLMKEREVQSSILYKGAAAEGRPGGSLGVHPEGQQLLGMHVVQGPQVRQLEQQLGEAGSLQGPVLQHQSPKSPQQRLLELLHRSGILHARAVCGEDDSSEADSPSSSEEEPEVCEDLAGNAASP
How it was run: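 Transcripts from GAL4-UAS-driven reporters, measured after 24 h compound exposure by RT-PCR plus capillary electrophoresis of 6-FAM-labeled fragments, were fitted for gain of signal relative to DMSO. Cells: transiently transfected HepG2 expressing NR-Gal4 chimeras.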

E-selectin (Homo sapiens), sequence (P16581 whole entry, looked up): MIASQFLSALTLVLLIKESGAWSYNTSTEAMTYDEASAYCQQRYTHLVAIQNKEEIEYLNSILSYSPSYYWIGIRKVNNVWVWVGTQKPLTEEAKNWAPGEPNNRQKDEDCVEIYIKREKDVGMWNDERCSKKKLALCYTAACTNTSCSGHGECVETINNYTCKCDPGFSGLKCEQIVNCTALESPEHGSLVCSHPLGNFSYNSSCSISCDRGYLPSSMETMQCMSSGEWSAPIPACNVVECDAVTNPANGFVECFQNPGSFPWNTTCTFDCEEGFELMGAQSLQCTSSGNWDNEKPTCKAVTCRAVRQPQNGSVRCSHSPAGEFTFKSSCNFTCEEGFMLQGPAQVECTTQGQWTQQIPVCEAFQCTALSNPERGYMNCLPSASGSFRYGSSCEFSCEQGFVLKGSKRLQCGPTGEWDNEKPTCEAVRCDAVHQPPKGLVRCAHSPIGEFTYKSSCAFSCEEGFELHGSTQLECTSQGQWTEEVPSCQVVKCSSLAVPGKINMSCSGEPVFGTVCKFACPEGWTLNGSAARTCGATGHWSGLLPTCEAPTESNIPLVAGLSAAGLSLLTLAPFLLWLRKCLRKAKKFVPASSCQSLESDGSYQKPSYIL

With `c1ccc2sc(SN(C3CCCCC3)C3CCCCC3)nc2c1` the outcome [1] was “inactive”, the AC50 [2] was 1.78 µM (active) and the outcome [3] was “inactive”. For the same molecule, the AC50 [4] was 10.1 µM (active), the AC50 [5] was 4.34 µM (active) and the AC50 [6] was 10.2 µM (active). The outcome [7] was “inactive”.
`O=C(O)c1cn(C2CC2)c2cc(N3CCNCC3)c(F)cc2c1=O` was tested, and the outcome [1] was “inactive”, the outcome [2] was “inactive” and the outcome [3] was “inactive”. The outcome [4] was “inactive”, the outcome [5] was “inactive” and the outcome [6] was “inactive”. The outcome [7] was “inactive”.
For `CC(CN1c2ccccc2Sc2ccccc21)N(C)C` (stereo not given), the outcome [8] was “inactive”.
For `O=c1cc(-c2ccccc2)oc2cc(O)cc(O)c12`, the outcome [8] was “inactive”.
`O=c1[nH]c(=O)n([C@H]2CCCO2)cc1F` was tested, and the outcome [8] was “inactive”.
In the case of `O=[N+]([O-])c1cc(C(F)(F)F)ccc1Cl`, the outcome [2] is reported as “inactive”, the outcome [3] is reported as “inactive” and the outcome [4] is reported as “inactive”. For the same molecule, the outcome [5] was “inactive”, the outcome [6] was “inactive” and the outcome [7] was “inactive”.
In the case of `C=CCOC(=O)CCC1CCCCC1`, the outcome [2] is reported as “inactive”, the outcome [3] is reported as “inactive” and the outcome [4] is reported as “inactive”. The outcome [5] was “inactive”, the outcome [6] was “inactive” and the outcome [7] was “inactive”.
`CNC[C@H](O)c1cccc(O)c1` was tested, and the AC50 [1] was 33.9 µM (active), the outcome [8] was “inactive” and the outcome [2] was “inactive”. The outcome [3] was “inactive”, the outcome [4] was “inactive” and the outcome [5] was “inactive”. The outcome [6] was “inactive” and the outcome [7] was “inactive”.
`CCC(C(=O)NC(N)=O)c1ccccc1` (stereo not given) was tested, and the outcome [8] was “inactive”.
For `CC1(C)[C@H](C(=O)OCc2cccc(Oc3ccccc3)c2)[C@@H]1C=C(Cl)Cl`, the outcome [8] was “inactive”.
In the case of `O=[N+]([O-])c1ccc(C=Cc2ccc([N+](=O)[O-])cc2S(=O)(=O)O)c(S(=O)(=O)O)c1`, the outcome [8] is reported as “inactive”.
`OCCCCCO` was tested, and the outcome [8] was “inactive”.
`O=C(O)COCCN1CCN(C(c2ccccc2)c2ccc(Cl)cc2)CC1` (stereo not given) was tested, and the outcome [8] was “inactive”.
For `CC(C)(COC(=O)c1ccccc1)COC(=O)c1ccccc1`, the outcome [1] was “inactive”, the outcome [8] was “inactive” and the AC50 [2] was 20 µM (active). The outcome [3] was “inactive”, the AC50 [4] was 34.4 µM (active) and the AC50 [5] was 11.3 µM (active). For the same molecule, the AC50 [6] was 27.8 µM (active) and the outcome [7] was “inactive”.
